Assay outcomes deposited in PubChem by National Center for Advancing Translational Sciences (NCATS).
Sampled rows, rich in hits. Any-hit rate of the full collection: about 12%.
HP1b binding inh: HTS for Inhibitors of HP1-beta Chromodomain Interactions with Methylated Histone Tails. Chromobox protein homolog 1 (Homo sapiens), P83916. AlphaScreen HP1-beta / biotin-H3K9me3 peptide binding. Potency, µM (top dose mostly 114 µM), most hits filed as inhibitors. hit rate 0.56% among 390,000; note: nearly all actives have a fitted effect of over 70% in size
Target sequence (P83916 whole entry, looked up): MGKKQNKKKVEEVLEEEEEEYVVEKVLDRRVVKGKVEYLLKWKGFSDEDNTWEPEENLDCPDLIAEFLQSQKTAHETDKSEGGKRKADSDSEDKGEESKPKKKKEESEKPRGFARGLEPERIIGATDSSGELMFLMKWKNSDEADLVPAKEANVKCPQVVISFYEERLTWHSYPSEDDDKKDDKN
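Compound inhibition of the preformed complex between 50 nM HP1-beta and 50 nM biotinylated H3K9me3 peptide was read by AlphaScreen. Buffer was PBS pH 7.4 with 0.01% Tween-20. Incubations ran 30 min at room temperature, with 10 ug/mL donor/acceptor beads.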
Sfp PPTase inh: qHTS Assay for Inhibitors of Bacillus subtilis Sfp phosphopantetheinyl transferase (PPTase); Potency, µM, usual class: inhibitors; Biochemical Sfp PPTase activity, qHTS; hit rate 3.5% among 310,000; 4'-phosphopantetheinyl transferase ffp (Bacillus subtilis), Q9F4F7;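 note: the enzyme is Sfp with the accession as filed and its product quenches rhodamine fluorescence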
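After 15 min at room temperature with compound, 15 nM Sfp received 5 uM rhodamine-CoA plus 12.5 uM BHQ-2-ybbR (50 mM Hepes pH 7.6, 10 mM MgCl2). Rate came from the fluorescence difference over 30 min, ex 525/em 598 nm.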
JMJD2A Tudor inh: qHTS Assay for Inhibitors of JMJD2A-Tudor Domain. Lysine-specific demethylase 4A (Homo sapiens), O75164. AlphaScreen JMJD2A-Tudor / H3K4me3 peptide binding. Potency, µM (highest dose often 114 µM), most hits filed as inhibitors. hit rate 4.4% among 390,000. AID 504339, 2011; note: nearly all actives have a fitted effect of over 50% in size
G9a block: qHTS Assay for Inhibitors of Histone Lysine Methyltransferase G9a; G9a H3K9 monomethylation, AlphaScreen, 2 h; AID 504332, 2011; hit rate 8.8% among 350,000; Histone-lysine N-methyltransferase EHMT2 (Homo sapiens), Q96KQ7; Potency, µM (titrated, usually from 102 µM), actives largely listed as inhibitors; note: nearly all actives have a fitted effect of over 75% in size
Target sequence (Q96KQ7 913-1193 limits assumed): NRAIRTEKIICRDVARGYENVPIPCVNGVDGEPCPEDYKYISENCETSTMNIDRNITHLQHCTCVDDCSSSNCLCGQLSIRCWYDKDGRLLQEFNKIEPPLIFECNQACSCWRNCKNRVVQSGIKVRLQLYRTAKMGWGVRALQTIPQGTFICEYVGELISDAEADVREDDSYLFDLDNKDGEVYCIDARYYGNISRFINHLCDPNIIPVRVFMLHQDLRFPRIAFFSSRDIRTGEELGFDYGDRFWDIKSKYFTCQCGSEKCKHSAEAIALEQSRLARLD
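Compounds were preincubated with 20 nM G9a for 15 min, after which biotinylated H3K9 peptide (500 nM) and SAM (20 uM) started a 2 h room-temperature reaction. Monomethylated product was quantified by antibody-based AlphaScreen chemiluminescence.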
PLK1 PBD inh: qHTS for Inhibitors of PLK1-PDB (polo-like kinase 1 - polo-box domain): Primary Screen; Serine/threonine-protein kinase PLK1 (Homo sapiens), P53350; Plk1 PBD binding of FITC phosphopeptide, fluorescence polarization; Potency, µM, most hits filed as inhibitors; hit rate 2.8% among 360,000; note: series mostly up to about 57 µM; nearly all actives have a fitted effect of over 65% in size
BAZ2B block: qHTS Assay for Inhibitors of BAZ2B | Bromodomain adjacent to zinc finger domain protein 2B (Homo sapiens), Q9UIF8 | AlphaScreen BAZ2B-H3K14Ac peptide displacement | Potency, µM (doses to about 114 µM), actives largely listed as inhibitors | hit rate 4.4% among 360,000 | AID 504333, 2011; note: nearly all actives have a fitted effect of over 60% in size
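AlphaScreen displacement: compounds (up to 110uM) incubated 30 min at room temperature with a preformed 50 nM BAZ2B/50 nM biotinylated H3K14Ac peptide complex in PBS pH 7.4 with Tween-20. Donor and acceptor beads at 10 ug/mL final added, 20 min light-protected before reading.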
A number is an active result; ! = not confirmed by another sample; [ ] = dose if it differs, or a comment. Calls come from the whole dose curve; as a rule, active = well fitted curve in the direction sought with a large enough effect; inconclusive = small, poorly fitted or top-dose-only effect, or another doubt; inactive = no such curve, though single readings can be large; an effect the other way counts as inactive or inconclusive.

For COc1ccccc1NC(=O)Cc1nnc(SCC(=O)NC2CCCCC2)n1C the results were HP1b binding inh inactive, Sfp PPTase inh inactive, JMJD2A Tudor inh inactive, G9a block inactive, PLK1 PBD inh inactive and BAZ2B block inactive.
For O=[N+]([O-])c1ccc(/C=C/C2=NN(c3ccccc3)C(c3ccco3)C2)o1 (stereo unspecified) the results were HP1b binding inh inconclusive, Sfp PPTase inh inactive, JMJD2A Tudor inh 3.16µM, G9a block 31.6µM, PLK1 PBD inh inactive and BAZ2B block 31.6µM.
`OCCN1CCN(CC/C=C2/c3ccccc3Sc3ccc(C(F)(F)F)cc32)CC1` gave HP1b binding inh inactive, Sfp PPTase inh inconclusive, JMJD2A Tudor inh inconclusive, G9a block 11µM!, PLK1 PBD inh inactive and BAZ2B block inconclusive.
CC(=O)Nc1nc2cc3c(cc2s1)OCCO3 was read as HP1b binding inh inactive, Sfp PPTase inh inactive, JMJD2A Tudor inh inactive, PLK1 PBD inh inactive and BAZ2B block inactive.
Screening COc1ccccc1Nc1nc(-c2ccccc2)c(CC(=O)O)s1 returned HP1b binding inh inactive, JMJD2A Tudor inh inactive, G9a block inconclusive and BAZ2B block inactive.
For CCOC(=O)NC(=O)COC(=O)c1ccc(Sc2ncn[nH]2)c([N+](=O)[O-])c1 the results were HP1b binding inh inactive, Sfp PPTase inh inactive, JMJD2A Tudor inh inactive, G9a block 20µM, PLK1 PBD inh inactive and BAZ2B block 79µM.
Screening CCCOC(=O)c1c(NC(=O)/C=C/c2cnn(C)c2C)sc(C(=O)OCC)c1C returned HP1b binding inh inactive, Sfp PPTase inh inactive, JMJD2A Tudor inh inactive, G9a block inactive, PLK1 PBD inh inactive and BAZ2B block inactive.
For CN(C)c1ccc(CNC(=O)C2CCN(S(=O)(=O)c3ccc4[nH]c(=O)ccc4c3)CC2)cc1 the results were HP1b binding inh inactive, JMJD2A Tudor inh inactive, G9a block inactive and BAZ2B block inactive.
`CC(C)c1ccc(Nc2nnns2)cc1` gave HP1b binding inh inconclusive, Sfp PPTase inh 20µM, JMJD2A Tudor inh inconclusive, G9a block 10µM, PLK1 PBD inh 27µM and BAZ2B block inactive.
CC(=O)Nc1ccc(N(CC(O)Cn2c3ccccc3c3ccccc32)S(=O)(=O)c2ccc(C)cc2)cc1 (stereo unspecified) was read as HP1b binding inh inactive, Sfp PPTase inh inactive, JMJD2A Tudor inh inactive, G9a block 10µM, PLK1 PBD inh inactive and BAZ2B block inactive.
`CC1=C(C(=O)N2CCOCC2)CC(CC(=O)NCC2CCCCC2)C(=O)N1Cc1ccc(C(C)(C)C)cc1` (stereo unspecified) gave PLK1 PBD inh inactive.
For COC(=O)c1ccc(-c2sc3nc(N4CCOCC4)c4c(c3c2N)CC(C)(C)OC4)o1 the results were HP1b binding inh inactive, Sfp PPTase inh inactive, JMJD2A Tudor inh inactive, G9a block inactive[12.7 µM], PLK1 PBD inh inactive and BAZ2B block inactive.
`CCOC(=O)C1=C(C)N=c2s/c(=C\c3ccc(OCC(=O)O)c(OC)c3)c(=O)n2C1c1ccc(OC)cc1` (stereo unspecified) gave HP1b binding inh inactive, Sfp PPTase inh inactive, JMJD2A Tudor inh 79.4µM, G9a block 56.2µM, PLK1 PBD inh inactive and BAZ2B block 79.4µM.
Screening O=S(=O)(c1ccc(OC(F)(F)F)cc1)N1CCC(O)(c2cccc(C(F)(F)F)c2)CC1 returned HP1b binding inh inactive, Sfp PPTase inh inactive, JMJD2A Tudor inh inactive, G9a block inactive, PLK1 PBD inh 27µM and BAZ2B block inactive.
`COC(=O)c1cccc(NC(=O)c2nsc3ccccc23)c1` gave HP1b binding inh inactive, JMJD2A Tudor inh inactive, G9a block 4.5µM and BAZ2B block inactive.
Cc1c(C(=O)NCCS(=O)(=O)N2CCN(c3ccccc3F)CC2)cccc1[N+](=O)[O-] was read as HP1b binding inh inactive, Sfp PPTase inh inactive, JMJD2A Tudor inh inactive, G9a block inactive, PLK1 PBD inh inactive and BAZ2B block inactive.
